Experimental findings from PubChem BioAssay (NCI) are described below.

Some test systems named below: EKVX NSCLC; SN12C renal; UO-31 renal; TK-10 renal; ACHN renal; CAKI-1 renal; A498 renal; MOLT-4 leukemia; CCRF-CEM leukemia.
Holding throughout (assay): NCI-60 one-dose screen, 48 h (100 = growth as untreated, 0 = no growth, -100 = all killed)
Common to all, as to conditions: 10 µM unless noted

This is part of a sample that, as a whole, favours compounds with a hit. Of some 83,000 tested, about 20% had one in any assay.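 Cells were grown in 96-well plates and exposed to the test compound at a single concentration for 48 hours; results are reported as percent growth, with values below 10 considered active.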 A number with no mark means an inactive call. Activity calls are given as the source filed them.

With `O=C1NN(C(=O)c2ccc(Cl)cc2)C(c2ccccc2)=N/C1=C\c1ccc(F)cc1`, the growth in the assay on EKVX NSCLC is 90.7%; in the assay on SN12C renal, 78.1%; with UO-31 renal it was 75.6%; in the assay with TK-10 renal it was 109%; in the assay with ACHN renal, 83.2%; in the assay on CAKI-1 renal, 85.1%. Also, the growth is 73.1% in the assay with A498 renal and 36.2% in the assay on MOLT-4 leukemia.
Regarding `COc1cc2c(c(OC)c1OC)-c1ccc(N)c(=O)cc1[C@@H](NC(C)=O)CC2`, the growth in the assay on EKVX NSCLC was 51.4%; with SN12C renal it was 27.6%; with UO-31 renal, 40%; in the assay on TK-10 renal it was 33.4%; in the assay on ACHN renal it was 27.5%; with CAKI-1 renal, 19.1%. The growth is -12.7% (active) with A498 renal, 21.6% in the assay with CCRF-CEM leukemia and 20.7% with MOLT-4 leukemia.
Take `O=C(Nc1ccc(Cl)c(Cl)c1)NS(=O)(=O)c1cnccc1Oc1ccc(F)cc1`: the growth in the assay on EKVX NSCLC was 15.1%; in the assay on SN12C renal, 76.3%; in the assay with UO-31 renal it was 67.4%; in the assay on TK-10 renal it was 42.3%; with ACHN renal, 43.5%; with CAKI-1 renal, 5.6% (active). The growth in the assay with A498 renal was 33.7%; with CCRF-CEM leukemia it was 2.81% (active); with MOLT-4 leukemia, 52.3%.
As for `COc1ccc(/C=C2\N=C(c3ccccc3)N(C(=O)c3ccccc3O)NC2=O)cc1`, the growth was 88.3% with EKVX NSCLC; 86.6% with SN12C renal; 95.9% in the assay on UO-31 renal; 97.7% in the assay with TK-10 renal; 103% in the assay on ACHN renal; 97.9% in the assay on CAKI-1 renal. The growth with A498 renal is 73.6%; with MOLT-4 leukemia it was 48.3%.
For the molecule `O=C(NNC(=O)N1c2ccccc2C=Cc2ccccc21)c1ccc2ccccc2c1`, the growth with EKVX NSCLC is 89%; in the assay on SN12C renal, 90.5%; with UO-31 renal, 88%; in the assay on TK-10 renal, 102%; with ACHN renal, 96.1%; in the assay with CAKI-1 renal it was 96.8%. Also, the growth in the assay on A498 renal is 94.1%; in the assay with CCRF-CEM leukemia, 95%; in the assay on MOLT-4 leukemia it was 94.9%.
Regarding `CC[N+](CC)=c1cc2oc3cc(N(C)C)ccc3nc-2cc1C`, the growth in the assay with EKVX NSCLC was 3.38% (active); in the assay on SN12C renal, 6.42% (active); in the assay with UO-31 renal it was 39.6%; in the assay with TK-10 renal, 54.6%; with ACHN renal, 73%; in the assay with CAKI-1 renal it was 46.7%. Further, the figures for the growth in the assay on A498 renal, with CCRF-CEM leukemia and with MOLT-4 leukemia were 99.2%, 28.2% and 21.8%, respectively.
`CC(C)(C)OC(=O)NC(CSCc1ccccc1)C(=O)ON1C(=O)CCC1=O` (stereo unspecified): the growth in the assay on EKVX NSCLC is 113%; in the assay on SN12C renal it was 107%; with UO-31 renal it was 90.8%; in the assay on TK-10 renal, 119%; in the assay with ACHN renal it was 101%; in the assay with CAKI-1 renal it was 112%. The growth was 110% with A498 renal, 96.7% with CCRF-CEM leukemia and 97% in the assay on MOLT-4 leukemia.
As to `COc1cc(C(=O)/C=C/c2ccc3nc(-c4cc(F)cc(F)c4)sc3c2)cc(OC)c1OC`, the growth is 110% in the assay with EKVX NSCLC; 93% in the assay on SN12C renal; 88.8% in the assay on UO-31 renal; 100% with TK-10 renal; 88.1% in the assay on ACHN renal; 104% in the assay with CAKI-1 renal. Moreover, the results for the growth in the assay with A498 renal and in the assay on MOLT-4 leukemia were 98.1% and 103%, respectively.
Turning to `COc1ccc(C(=O)N2NC(=O)/C(=C/c3ccc(Br)cc3)N=C2c2ccccc2)cc1`, the growth in the assay with EKVX NSCLC is 95.7%; with SN12C renal, 74.1%; in the assay with UO-31 renal, 92.8%; with TK-10 renal, 107%; with ACHN renal, 87.8%; in the assay on CAKI-1 renal, 96.9%. Also, the values for the growth in the assay on A498 renal and in the assay on MOLT-4 leukemia were 83.5% and 17.3%, respectively.
As to `O=C1NN(C(=O)c2ccc(Cl)cc2)C(c2ccccc2)=N/C1=C\c1cn(-c2ccccc2)nc1-c1ccccc1`, the growth was 81.4% in the assay with EKVX NSCLC; 93.2% in the assay on SN12C renal; 90.6% in the assay on UO-31 renal; 102% in the assay with TK-10 renal; 98.5% in the assay on ACHN renal; 80.4% in the assay on CAKI-1 renal. The growth was 69% with A498 renal and 98.6% with MOLT-4 leukemia.
Regarding `C=C1CCC[C@]2(C)CCC[C@H](C)[C@@H](OC(C)=O)[C@@H]3OC(=O)C(=C)[C@@H]3C[C@H]1O2`, the growth was 77.3% in the assay with EKVX NSCLC; 68.5% in the assay on SN12C renal; 87.1% in the assay with UO-31 renal; 109% with TK-10 renal; 80.1% in the assay on ACHN renal; 69.4% in the assay with CAKI-1 renal. Moreover, the growth was 68.7% in the assay with A498 renal and 64% in the assay with MOLT-4 leukemia.
`C/C(=C\c1ccc(OCC(=O)O)c(Cl)c1Cl)[N+](=O)[O-]`: the growth in the assay on EKVX NSCLC is 102%; with SN12C renal, 106%; with UO-31 renal it was 111%; in the assay with TK-10 renal, 113%; in the assay with ACHN renal, 110%; in the assay on CAKI-1 renal, 93.9%. Besides, the figures for the growth in the assay with A498 renal, with CCRF-CEM leukemia and in the assay with MOLT-4 leukemia were 113%, 102% and 84.6%, respectively.
Regarding `Oc1ccc(Cl)cc1-c1cc(-c2ccc(F)cc2)n[nH]1`, the growth with EKVX NSCLC is 50.6%; with SN12C renal, 66.6%; in the assay with UO-31 renal, 37.5%; in the assay on TK-10 renal it was 114%; in the assay with ACHN renal it was 74.3%; in the assay with CAKI-1 renal, 50.4%. Also, the results for the growth with A498 renal and in the assay with MOLT-4 leukemia were 69.6% and 60.9%, respectively.
With `COc1ccc(Nc2ncccc2C(=O)NCc2cn(Cc3cccc(Oc4ccccc4)c3)nn2)c(OC)c1`, the growth in the assay with EKVX NSCLC was 46.5%; with SN12C renal, 33.7%; with UO-31 renal, 48%; in the assay with TK-10 renal it was 64.5%; in the assay on ACHN renal, 48%; in the assay on CAKI-1 renal, 44.8%. Further, the growth in the assay with A498 renal is -3.05% (active); with MOLT-4 leukemia, 40%.
`COc1ccc(-c2[nH]nc(N)c2-c2cc(OC)c3c(c2)OCO3)cc1`: the growth with EKVX NSCLC is 72.9%; with SN12C renal, 52%; in the assay with UO-31 renal it was 68.1%; with TK-10 renal, 84.8%; in the assay on ACHN renal, 73.8%; in the assay on CAKI-1 renal, 53.4%. Further, the growth in the assay on A498 renal was 43.2%; with MOLT-4 leukemia, 25.7%.
